# Data from PubChem BioAssay.
# Unmarked numbers belong to inactive results. No rule for the calls is given here.
# System: Botulinum neurotoxin type F light chain protease (Clostridium botulinum)
# Test: Botulinum neurotoxin type F light chain protease inhibition, multiplex microsphere flow cytometry, validation set (AID 588459)
# Settings: multiplex microsphere protease substrate cleavage assay, at 10 µM, stronger effect = higher value
row,SMILES,inhibition [%]
1,CCOc1ccc(C(=O)C(C)=O)c(OCC)c1,4.3
2,Cc1cc(O)c(C(C)C)cc1C1(c2cc(C(C)C)c(O)cc2C)OC(=O)c2ccccc21,-0.9
3,CN(C)CCOc1ccccc1Cc1ccccc1,19.8
4,C#CCN(C)Cc1ccccc1,2.5
5,Cc1ccsc1/C=N\NC(=O)c1ccc2c(c1)OCO2,2.9
6,O=C(c1ccccc1)N1CCN(C(=O)c2ccccc2)CC1,-0.3
7,C/C(NC(=O)c1cccs1)=C1\C(=O)C[C@@H]2[C@H]1C2(C)C,3
8,CC(=O)O[C@H]1C[C@@]2(C)[C@@H](C[C@@H](O)[C@H]3[C@@]4(C)CC[C@@H](O)[C@@H](C)C4CC[C@@]32C)/C1=C(\CCC=C(C)C)C(=O)O (stereo not given in full),-2.5
9,Cc1cc(C)nc(NS(=O)(=O)c2ccc(N)cc2)n1,1.3
10,OCCN1CCN(CCCN2c3ccccc3Sc3ccc(Cl)cc32)CC1,-0.8
11,CCOC(=O)c1cc2c(nc1N)CC(C)(CC)OC2 (stereo not given),3.5
12,Cc1oc2cc(O)ccc2c(=O)c1Oc1ccccc1Br,-1.1
13,CC(=O)OC[C@H]1O[C@@H](n2ncc(=O)[nH]c2=O)[C@H](OC(C)=O)[C@@H]1OC(C)=O,-0.5
14,COc1ccc(-c2csc(-c3cccnc3)n2)cc1C,-2
15,CC(C)CCOCC(=O)Nc1cccc(C(=O)O)c1,2.9
16,O=C(O)CCn1cnc2ccccc2c1=O,1.4
17,O=C(CCCCC(=O)NC1CCCC1)NC1CCCC1,1.5
18,O=c1ccn([C@@H]2O[C@H](CO)[C@@H](O)[C@H]2O)c(=O)[nH]1,0.8
19,Cc1cc(-c2nn(-c3ccccc3F)cc2CN2CCC(O)CC2)c(C)s1,-1.7
20,C/C(=N\NC(=O)C1(C)CC1(Br)Br)c1ccc([N+](=O)[O-])cc1 (stereo not given),2.6

row,SMILES,inhibition [%]
1,CC1(C)CC(c2csc(N)n2)CCO1 (stereo not given),-0.4
2,O=C(CCCN1C(=O)/C(=C\c2cccs2)SC1=S)Nc1ccccn1,4
3,C[C@@H]1C[C@H](Nc2ccccc2)c2ccccc2N1C(=O)c1cccnc1,1
4,O=C1[C@@H]2[C@H](Cc3ccc(O)cc3)N[C@]3(C(=O)Nc4ccccc43)[C@@H]2C(=O)N1c1ccc(F)cc1,1.3
5,COC(=O)[C@@H](N)CS,2.1
6,CN(C)c1ccc(Nc2c3c4c(cccc4n(C)c2=O)C(=O)c2ccccc2-3)cc1,-13.5
7,CC12CC(c3ccccc3O1)C(C(=O)N1CCOCC1)C(=O)N2 (stereo not given),2.8
8,CC(C)CN(C)Cc1c(C(=O)N2CCc3ccccc3C2)nc2ccc(Cl)cn12,2.4
9,COC(=O)c1cc(=O)c2ccc(OC)cc2o1,-4.1
10,OCCC1CN(Cc2ccccc2-c2ccco2)CCN1C1CCCC1 (stereo not given),4.4
11,C=C(C)c1nc2cc(OC)c(OC)cc2c(=O)o1,-7.9
12,Cn1c(=O)c2c(ncn2CCO)n(C)c1=O,1.2
13,N#Cc1cc2c([nH]c1=O)CCCC2,-0.1
14,O=C1Nc2ccc3sc4ccccc4c3c2C1=O,-1.1
15,O=c1cc(CN2CCN(c3cccc(Cl)c3)CC2)c2cc(O)c(-c3ccccc3)cc2o1,-1.3
16,CS(=O)c1ccccc1O (stereo not given),1.4
17,Cc1ccccc1OCCSc1nc2ncnc(N)c2[nH]1,0.8
18,CC(=O)N1CC2(C)CN(C(C)=O)CC(C)(C1)C2,-2.3
19,CC(C)COc1ccc(Cc2cnc(N)nc2N)cc1,5
20,Cc1ccc2[nH]c3c(=O)n(CCCN4CCN(C)CC4)cnc3c2c1,7.8

# Molecular target: Botulinum neurotoxin type A (Clostridium botulinum) (UniProt P0DPI0)
# Sequence (P0DPI0 whole entry, looked up): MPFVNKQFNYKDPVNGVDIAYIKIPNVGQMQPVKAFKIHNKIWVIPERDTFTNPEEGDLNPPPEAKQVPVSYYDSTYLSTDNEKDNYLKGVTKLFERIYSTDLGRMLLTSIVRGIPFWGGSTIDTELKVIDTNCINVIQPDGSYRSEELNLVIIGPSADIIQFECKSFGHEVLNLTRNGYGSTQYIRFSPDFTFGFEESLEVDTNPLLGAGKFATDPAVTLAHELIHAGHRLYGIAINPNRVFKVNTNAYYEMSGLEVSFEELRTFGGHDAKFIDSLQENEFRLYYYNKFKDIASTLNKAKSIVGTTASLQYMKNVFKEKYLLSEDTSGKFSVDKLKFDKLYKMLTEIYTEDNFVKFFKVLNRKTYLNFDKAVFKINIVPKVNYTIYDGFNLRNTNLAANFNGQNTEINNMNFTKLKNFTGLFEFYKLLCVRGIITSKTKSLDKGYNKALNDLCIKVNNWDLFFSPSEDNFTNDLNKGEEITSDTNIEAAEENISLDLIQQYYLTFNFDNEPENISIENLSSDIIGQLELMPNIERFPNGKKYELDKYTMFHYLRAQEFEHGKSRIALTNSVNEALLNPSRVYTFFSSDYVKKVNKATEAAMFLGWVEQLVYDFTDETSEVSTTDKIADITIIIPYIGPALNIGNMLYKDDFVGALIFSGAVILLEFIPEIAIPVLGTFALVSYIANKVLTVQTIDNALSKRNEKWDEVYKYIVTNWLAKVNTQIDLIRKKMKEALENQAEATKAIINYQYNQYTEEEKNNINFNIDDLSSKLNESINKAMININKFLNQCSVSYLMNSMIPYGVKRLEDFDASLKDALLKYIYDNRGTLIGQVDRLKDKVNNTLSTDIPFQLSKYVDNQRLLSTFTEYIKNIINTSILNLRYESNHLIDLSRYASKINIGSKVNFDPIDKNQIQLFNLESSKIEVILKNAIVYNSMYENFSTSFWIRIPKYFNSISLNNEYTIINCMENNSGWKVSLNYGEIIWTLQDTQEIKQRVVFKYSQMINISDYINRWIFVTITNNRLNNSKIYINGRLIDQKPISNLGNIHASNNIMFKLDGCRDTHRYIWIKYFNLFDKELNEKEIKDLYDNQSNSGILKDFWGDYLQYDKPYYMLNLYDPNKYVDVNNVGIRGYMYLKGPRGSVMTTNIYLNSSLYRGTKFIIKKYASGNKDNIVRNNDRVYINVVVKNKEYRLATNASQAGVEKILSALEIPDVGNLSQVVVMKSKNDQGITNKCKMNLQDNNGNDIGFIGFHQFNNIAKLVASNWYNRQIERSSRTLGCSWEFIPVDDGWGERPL
# Test: BoNT/A light chain protease inhibitors, biochemical, multiplex microsphere flow cytometry, validation set (AID 588460)
# Settings: at 10 µM, stronger effect = higher value
row,SMILES,inhibition [%]
1,CCOc1ccc(C(=O)C(C)=O)c(OCC)c1,1
2,Cc1cc(O)c(C(C)C)cc1C1(c2cc(C(C)C)c(O)cc2C)OC(=O)c2ccccc21,-0.3
3,CN(C)CCOc1ccccc1Cc1ccccc1,1.6
4,C#CCN(C)Cc1ccccc1,-0.5
5,Cc1ccsc1/C=N\NC(=O)c1ccc2c(c1)OCO2,0.4
6,O=C(c1ccccc1)N1CCN(C(=O)c2ccccc2)CC1,-0.7
7,C/C(NC(=O)c1cccs1)=C1\C(=O)C[C@@H]2[C@H]1C2(C)C,0.5
8,CC(=O)O[C@H]1C[C@@]2(C)[C@@H](C[C@@H](O)[C@H]3[C@@]4(C)CC[C@@H](O)[C@@H](C)C4CC[C@@]32C)/C1=C(\CCC=C(C)C)C(=O)O (stereo not given in full),-0.2
9,Cc1cc(C)nc(NS(=O)(=O)c2ccc(N)cc2)n1,2.1
10,OCCN1CCN(CCCN2c3ccccc3Sc3ccc(Cl)cc32)CC1,0.8
11,CCOC(=O)c1cc2c(nc1N)CC(C)(CC)OC2 (stereo not given),1
12,Cc1oc2cc(O)ccc2c(=O)c1Oc1ccccc1Br,-0.5
13,CC(=O)OC[C@H]1O[C@@H](n2ncc(=O)[nH]c2=O)[C@H](OC(C)=O)[C@@H]1OC(C)=O,-0.3
14,COc1ccc(-c2csc(-c3cccnc3)n2)cc1C,-1.6
15,CC(C)CCOCC(=O)Nc1cccc(C(=O)O)c1,0
16,O=C(O)CCn1cnc2ccccc2c1=O,0.3
17,O=C(CCCCC(=O)NC1CCCC1)NC1CCCC1,0.2
18,O=c1ccn([C@@H]2O[C@H](CO)[C@@H](O)[C@H]2O)c(=O)[nH]1,-0.2
19,Cc1cc(-c2nn(-c3ccccc3F)cc2CN2CCC(O)CC2)c(C)s1,0.2
20,C/C(=N\NC(=O)C1(C)CC1(Br)Br)c1ccc([N+](=O)[O-])cc1 (stereo not given),0.4

row,SMILES,inhibition [%]
1,CC1(C)CC(c2csc(N)n2)CCO1 (stereo not given),-1
2,O=C(CCCN1C(=O)/C(=C\c2cccs2)SC1=S)Nc1ccccn1,5.2
3,C[C@@H]1C[C@H](Nc2ccccc2)c2ccccc2N1C(=O)c1cccnc1,1
4,O=C1[C@@H]2[C@H](Cc3ccc(O)cc3)N[C@]3(C(=O)Nc4ccccc43)[C@@H]2C(=O)N1c1ccc(F)cc1,1.7
5,COC(=O)[C@@H](N)CS,-1.9
6,CN(C)c1ccc(Nc2c3c4c(cccc4n(C)c2=O)C(=O)c2ccccc2-3)cc1,-3.2
7,CC12CC(c3ccccc3O1)C(C(=O)N1CCOCC1)C(=O)N2 (stereo not given),0
8,CC(C)CN(C)Cc1c(C(=O)N2CCc3ccccc3C2)nc2ccc(Cl)cn12,0.6
9,COC(=O)c1cc(=O)c2ccc(OC)cc2o1,-0.9
10,OCCC1CN(Cc2ccccc2-c2ccco2)CCN1C1CCCC1 (stereo not given),0.5
11,C=C(C)c1nc2cc(OC)c(OC)cc2c(=O)o1,-1.3
12,Cn1c(=O)c2c(ncn2CCO)n(C)c1=O,-1.8
13,N#Cc1cc2c([nH]c1=O)CCCC2,-0.6
14,O=C1Nc2ccc3sc4ccccc4c3c2C1=O,-0.8
15,O=c1cc(CN2CCN(c3cccc(Cl)c3)CC2)c2cc(O)c(-c3ccccc3)cc2o1,-1.5
16,CS(=O)c1ccccc1O (stereo not given),0
17,Cc1ccccc1OCCSc1nc2ncnc(N)c2[nH]1,-1
18,CC(=O)N1CC2(C)CN(C(C)=O)CC(C)(C1)C2,-1.6
19,CC(C)COc1ccc(Cc2cnc(N)nc2N)cc1,2
20,Cc1ccc2[nH]c3c(=O)n(CCCN4CCN(C)CC4)cnc3c2c1,-1
